Counter-ions that a name gives are not always drawn. ± gives the standard deviation of the averaged measurements. Over roughly 1,100 compounds, “day of extracellular matrix detachment from plate” has its median near 16; the lowest 2% begin near 10. Shown is part of a subset that was picked to be rich in the lowest values.
System: RDEB dermal fibroblasts EB71
Test: day of extracellular matrix detachment from plate (days); higher = delayed detachment (less fibrotic matrix)
Details: compound concentration: 10 uM

Row | Compound | day of extracellular matrix detachment from plate
1 | C#C[C@]1(O)CC[C@H]2[C@@H]3CCC4=CC(=O)CC[C@@H]4[C@H]3C(=C)C[C@@]21CC [Etonogestrel] | 20
2 | CC(C)Oc1ccc(-c2nc(-c3cccc4c3CC[C@@H]4NCCO)no2)cc1C#N [Ozanimod (RPC1063)] | 16.3 ± 1.1
3 | Cc1cccc(Nc2ccncc2S(=O)(=O)NC(=O)NC(C)C)c1 [Torsemide] | 15.7 ± 6.3
4 | NC1=NCC2c3ccccc3Cc3ccccc3N12 (stereo not drawn) [Epinastine HCl] | 13
5 | CN1CCN2c3ncccc3Cc3ccccc3C2C1 (stereo not drawn) [Mirtazapine] | 12
6 | CN1CCN2c3ccccc3Cc3ccccc3C2C1 (stereo not drawn) [Mianserin HCl] | 9.67 ± 1.1
7 | C=C[C@]1(C)C[C@@H](OC(=O)CSC(C)(C)CNC(=O)[C@H](N)C(C)C)[C@]2(C)[C@H](C)CC[C@]3(CCC(=O)[C@H]32)[C@@H](C)[C@@H]1O [Valnemulin HCl] | 19
8 | C[C@]12CC[C@@H]3c4ccc(O)cc4CC[C@H]3[C@@H]1CC[C@@H]2OC(=O)CCC1CCCC1 [Estradiol Cypionate] | 13
9 | C[C@@H]1COC(Nc2ccc3ncnc(Nc4ccc(OCc5nccs5)c(Cl)c4)c3c2)=N1 [Varlitinib] | 31
10 | C[C@H](CCC(=O)O)[C@H]1CC[C@H]2[C@@H]3[C@@H](O)C[C@@H]4C[C@H](O)CC[C@]4(C)[C@H]3CC[C@]12C [Ursodiol] | 10.3 ± 1.1
11 | C[C@H](CCC(=O)O)[C@H]1CC[C@H]2[C@@H]3[C@H](O)C[C@@H]4C[C@H](O)CC[C@]4(C)[C@H]3CC[C@]12C [Chenodeoxycholic Acid] | 15.7 ± 6.3
12 | C[C@H](CCC(=O)O)[C@H]1CC[C@H]2[C@@H]3CC[C@@H]4C[C@H](O)CC[C@]4(C)[C@H]3CC[C@]12C [Lithocholic acid] | 15.3 ± 2.3
13 | CO[C@H]1/C=C/O[C@@]2(C)Oc3c(C)c(O)c4c(O)c(c(/C=N/N5CCN(C6CCCC6)CC5)c(O)c4c3C2=O)NC(=O)/C(C)=C\C=C\[C@H](C)[C@H](O)[C@@H](C)[C@@H](O)[C@@H](C)[C@H](OC(C)=O)[C@@H]1C [Rifapentine] | 12
14 | C[C@@H]1CC(=O)NN=C1c1ccc(NN=C(C#N)C#N)cc1 [Levosimendan] | 19.3 ± 6.3
15 | CC[C@@H](CO)NCCN[C@@H](CC)CO [Ethambutol HCl] | 15.3 ± 2.3
16 | Cc1c(C)c2c(c(C)c1O)CC[C@@](C)(CCC[C@H](C)CCC[C@H](C)CCCC(C)C)O2 [Vitamin E] | 17.3 ± 2.5
17 | CCOc1ccccc1OC(c1ccccc1)C1CNCCO1 (stereo not drawn) [Reboxetine mesylate] | 18
18 | N[C@@H](CC(=O)N1CCn2c(nnc2C(F)(F)F)C1)Cc1cc(F)c(F)cc1F [Sitagliptin phosphate monohydrate] | 18
